Only a selection was taken, and hits are over-represented in it overall.
nsP2pro primary – inhibitors of chikungunya virus nsP2 protease | Q8JUX6 | 31,000 tested, 1.1% active | Potency, µM (titrated, usually from 24.9 µM), inactives show top-dose activity change, negative = inhibition, most hits filed as inhibitors | FRET peptide cleavage, nsP2pro, fluorescence 1 h; calls by dose curve; note: nearly all actives have a fitted effect of over 60% in size
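Purified recombinant nsP2pro (150 nM final) in 10 mM Tris-HCl pH 8.0 with 0.01% Tween 20 was preincubated 15 min at room temperature with compound (7 concentrations, up to 25 uM). FRET peptide 2 substrate (2.5 uM final) was then added; fluorescence was read after 1 h.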
Numbers without * were called inactive; i = inactive; ! = not active in a repeat; [ ] = remark or other dose. % is set by controls: 0 for no effect and ±100 for the full control effect; potency is the fitted concentration of half-maximal effect.

SMILES | nsP2pro primary
Cc1ccc(-c2ccc(=O)n(CC(=O)NCCc3ccccc3)n2)cn1 | -2%
Cc1ccc2nc3sc(C(=O)Nc4ccncc4)cc3cc2c1 | -1%
CC1=C2CC(=O)C(C)CC/C=C(\C)CC2(O)OC1=O (stereo not drawn) | -9%
COc1ccccc1-c1ccc(C(=O)N2CCC(NC(=O)Nc3ccc(Cl)cc3)CC2)cc1 | i
CCN1CCOC(=O)C1CC(=O)Nc1ccccc1C(F)(F)F (stereo not drawn) | 11µM*
CC(=O)N1CCc2cc(S(=O)(=O)N3CCN(S(=O)(=O)c4c(F)cccc4F)CC3)ccc21 | -6%
Cc1ccc(OCCn2c(CCNC(=O)C3CC3)nc3ccccc32)cc1 | -12%
O=C(NCC(=O)N1CCCC1)Nc1ccc2cnccc2c1 | 0%
N#C/C(=C1\SCC(c2ccccc2Cl)S1)n1ccnc1 (stereo not drawn) | 22%
Cc1ccc(C(=O)NCC(=O)OC(C(=O)Nc2cc(C(F)(F)F)ccc2Cl)c2ccccc2)cc1 (stereo not drawn) | -4%
CCCN1CC2ON=C(C(=O)O)C2C1 (stereo not drawn) | 13µM*
CC(CN)(c1ccccn1)N1CCOCC1 (stereo not drawn) | i
COC(=O)c1c(-c2cccs2)csc1NC(=O)c1ccc(OC)c(OC)c1 | 13µM*
Cc1[nH]cnc1CN1CCc2nc(C(=O)NCCOc3ccccc3)oc2CC1 | i
CCOC(=O)C1=Cc2ccc(C(F)(F)C(F)(F)F)cc2N=C(N)C1 | 34%
C=CCc1cc(OC)c(OC(C)C(O)c2ccc(O)c(OC)c2)c(OC)c1 (stereo not drawn) | -1%
Cn1nnnc1SCC1=C(C(=O)O)N2C(=O)[C@H](NC(=O)C(O)c3ccccc3)C2SC1 (stereo partly drawn) | -19%
Cc1ccc(C)c(SC2=CS(=O)(=O)c3ccccc32)c1 | i
CCOC(=O)c1cnn(-c2ccc(NC(=O)C(Cl)=C(Cl)Cl)cc2)c1C(F)(F)F | -1%
O[C@@H]1CO[C@H]2[C@@H]1OC[C@@H]2n1nnnc1SCc1ccco1 | 11µM*
COc1ccccc1C(=O)Nc1ccc(NC(=O)c2cccs2)cc1 | -8%
COc1cc2c(cc1O)C1(C)CCC(O)C(C)(C)C1CC2=O (stereo not drawn) | 12%
COc1ccc(NC(=O)N[C@@H]2C=C[C@@H](c3c(C)nn(CCC#N)c3C)C2)cc1 | 13µM*
COc1cc(CCc2ccc(OCC=C(C)C)cc2)cc(OC)c1OC | 18%
COc1ccc(NC(=O)C2=C(C)Nc3ncnn3C2c2ccc(C)o2)cc1 (stereo not drawn) | -14%
SMILES | nsP2pro primary
O=C(NC1CC1)[C@@H]1CN(CCCc2ccccc2)C[C@H]1CO | -15%
COC(=O)c1ccccc1O[C@@H]1O[C@H](CO)[C@@H](O)[C@H](O)[C@H]1O[C@@H]1O[C@@H](C)[C@H](O)[C@@H](O)[C@H]1O | -3%[10 µM]
O=C(Nc1ccc(-c2nc3ccccc3[nH]2)cc1)c1ccc2ncsc2c1 | 11µM*
Cc1cc(OCC(O)CN2CCN(c3cccc(Cl)c3)CC2)ccc1Cl (stereo not drawn) | 11µM*
Cc1nnc(-c2cnn(C)c2N)n1CCCn1cccc1 | -4%
Cn1cccc1CN1CC(Oc2ccc(F)cc2F)C1 | -23%[39.2 µM]
CNC(=O)c1noc([C@@H]2CC(F)(F)CN2C(=O)CCOC)n1 | i
O=c1c2ccccc2nc2sc(Nc3cccc(-c4ccncc4)c3)nn12 | i
CCN(CC)C(=O)N[C@H]1C[C@@H]2c3cccc4[nH]cc(c34)C[C@H]2N(C)C1 | 22%
Cc1nc(CN2CCN(c3nccc(-c4cccnc4)n3)CC2)cs1 | i
C=C1C(=O)O[C@@H]2C[C@]3(C)[C@@H](CCC(C)=O)[C@@H]3C[C@H]12 | 17%
CC1=C(C(=O)O)/C(=C\CO[C@@H]2O[C@H](CO)[C@@H](O)[C@H](O)[C@H]2O)C(OC(=O)/C=C\c2ccc(O)cc2)C1 (stereo partly drawn) | 0.024µM*
Cc1ccc(Cl)cc1N1CCN(CCNC(=O)Nc2ccc(Cl)cc2)CC1 | -13%
O=C(c1ccc2nccnc2c1)N1CCCCC1 | 3%
Fc1ccc(-c2ccc(Nc3nc(-c4ccncc4)nc4ccccc34)cc2F)c(Cl)c1 | -1%
CC(C)c1noc([C@@H]2C[C@H](NC(=O)c3ccc(F)cc3)CN2C)n1 | -9%[39.2 µM]
COc1ccc2[nH]cc(CCNC(=O)Nc3ccc(F)cc3)c2c1 | 9%
O=C(NCc1ccnc2[nH]ccc12)c1ccc(Cl)cc1 | 14µM*
CCNC(=O)N[C@@H]1C=C[C@@H](c2c(C)nn(-c3ccc(C(C)C)cc3)c2C)C1 | -4%[39.2 µM]
O=C(NCc1ccccc1)c1cn(C2CNC2)nn1 | -30%
COC(=O)c1ccc(Cn2nnc3sc4c(c3c2=O)CCCC4)cc1 | -22%
COCC1CCCN(C(=O)c2cc(Cn3c(C)nc4ccccc43)[nH]n2)C1 (stereo not drawn) | 2%
CCOCCCNC(=O)C(c1ccc(OC)cc1)N(Cc1cccs1)C(=O)CNC(C)=O (stereo not drawn) | -10%
CCNC(=O)N[C@@H]1C=C[C@@H](c2c(C)nn(-c3ccc(C(F)(F)F)cc3)c2C)C1 | 11µM*
O=S1(=O)N=C(Oc2ccccc2Br)c2ccccc21 | i
SMILES | nsP2pro primary
CC(C)n1cc(-c2cc(C(=O)N(C)Cc3cccnc3)c3cc(F)ccc3n2)cn1 | 3%
CC(C)C(=O)NCC1(N(C)C)CCCCC1 | 13%
CCN(CC)c1cc2c(cc1S(=O)(=O)Nc1ccc(C)c(C)c1)CCC(=O)N2 | -5%
COCCCN1CCC(CNc2nccc(-c3cnn(C)c3)n2)C1 (stereo not drawn) | i
CC(=O)OC[C@@]12C(=O)C[C@@H](C)[C@]3(C[C@@H](c4ccoc4)O[C@H]3OC(C)=O)[C@H]1CCC[C@]21CO1 | 12%[10 µM]
O=C(Nc1ccc(-c2nc3ccccc3[nH]2)cc1)c1ccc2sccc2c1 | -11%
COc1ccc(CN2CCc3nc(C(=O)NCCOc4ccccc4)oc3CC2)cn1 | 3.5µM*
CC(Cc1ccc2c(c1)OCO2)NCC(O)c1ccc(O)c(O)c1 (stereo not drawn) | 11µM*
O=C(Nc1ccc(S(=O)(=O)Nc2ncccn2)cc1)c1cccc(Cl)c1 | -29%
CC1(C)CCC[C@@]2(C)[C@H]1[C@H](O)C=C1COC(=O)[C@@]12O | -13%
COc1cc(C)c(Sc2cnc(NC(=O)c3ccc(CNC(C)C(C)C)cc3)s2)cc1C(=O)N1CCN(C(C)=O)CC1 (stereo not drawn) | 41%
